Here are results for 52 compounds from PubChem BioAssay AID686979 (National Center for Advancing Translational Sciences (NCATS), 2013).

In all, about 420,000 compounds went through this assay and about 50,000 (12%) were called active. A call without a number means that no potency is given here. Inconclusive results (about 26%) are left out. The call rests on the fitted dose curve; in most records, active means well fitted inhibition curve with a large enough effect; inconclusive means small, poorly fitted or top-dose-only effect; inactive means flat fitted curve, though single readings scatter. Many of the other results were omitted from the sample, so actives are more common in it than they were.
Potency means the concentration at half of the fitted maximal effect.

The nature of this experiment: qHTS for Inhibitors of human tyrosyl-DNA phosphodiesterase 1 (TDP1): qHTS in cells in presence of CPT. Further: nearly all actives have a fitted effect of over 55% in size. The settings on record: chicken DT40 Tdp1-/-;hTDP1 cells + 20 nM CPT, ATP luminescence, 48 h; series mostly up to 46.2 µM. The text has this:
Human tyrosyl-DNA phosphodiesterase 1 (TDP1) is a novel repair gene, and we propose to use it as a new target for anticancer drug development. TDP1 is not an essential protein, but under treatment with topoisomerase I poison (camptothecin: CPT), TDP1 works as a critical factor for cell survival. To directly identify novel TDP1 inhibitors active in a cellular environment, we have knocked-out the Tdp1 gene in chicken DT40 cells (Tdp1-/-) and generated a complemented counterpart cells that contains a stable transfection of the human TDP1 gene (Tdp1-/-;hTDP1 cells). For the primary screen, Tdp1-/-;hTDP1 cells will be exposed to small molecules in the presence or absence of CPT, and their growth kinetics will be evaluated after 48 hours by measuring ATP activity. […] The hit compounds will then be evaluated in the presence or absence of CPT using Tdp1-/- cells. […] In tertiary assays, biochemical gel-based assays will be used to assess whether the hit compounds specifically target TDP1. To this end, we have screened this cell line against the MLSMR in two primary screens. In one screen we add CPT and in the other we screen in the absence of CPT; this AID represents the screen where CPT was present. NIH Chemical Genomics Center [NCGC] NIH Molecular Libraries Probe Centers Network [MLPCN] MLPCN Grant: MH095538 Assay Submitter (PI): Yves Pommier, NCI
DT40-hTDP1 cells with 20 nM Camptothecin (add 20 microL of 1 mM CPT stock in 1 L of cell culture medium) were dispensed at 400 cells/5microL/well in tissue culture treated 1536-well white wall/solid bottom assay plates (Greiner Bio-One North America, NC, U.S.A.) using a Multidrop Combi 8 channel dispenser (Thermo Fisher, Waltham, MA, USA). 23 nL compounds and controls were transferred using the pin tool (Kalypsys, San Diego, CA, USA) to the assay plates. The assay plates were then incubated at 37 masculineC for a minimum 48 hr. Three microL of Cell Titer Glo solution was added to the plates and incubated at RT in dark for 30 min. Luminescence was read using ViewLux (Perkin Elmer) with 1 sec exposure slow speed, high gain and 2x binning.
For the compound `CC(C)C1C(=O)N(Cc2cn(CCC3OCCO3)nn2)CCS(=O)(=O)N1Cc1ccc(-c2ccccc2C(F)(F)F)cc1` (configuration not stated), the Potency is 13 µM (active).

Turning to `Cc1cccc(C)c1NC(=O)C1CCCN1C(=O)OC(C)(C)C` (configuration not stated), the Potency was 11.6 µM (active).

Consider `Cc1ccc(/C=C/C(=O)OCC(=O)NCc2ccc(Cl)cc2)o1`, for which the Potency entry is “inactive”.

`O=C(CCSCc1cccc(F)c1)NCc1ccccc1`: the Potency entry was “inactive”.

`Fc1ccc(-c2csc(-c3ccc(C4SCCS4)cc3)n2)cc1F`: the Potency result is “inactive”.

With `COCc1[nH][nH]c(=O)c1C=Nc1ccc(F)cc1F`, the Potency entry is “inactive”.

Take `CC(C)C1CC2=C(C(=O)OC(C)(C)O2)C(c2ccc(F)cc2)O1` (configuration not stated): the Potency entry was “inactive”.

On to `COc1ccc2oc(-c3ccc(C)c(NC(=O)c4sc5ccccc5c4Cl)c3)nc2c1`, for which the Potency result is “inactive”.

With `CCOc1c(OC)cc(C2C(C#N)=C(N)Oc3n[nH]c(-c4ccncc4)c32)cc1OC` (configuration not stated), the Potency entry was “inactive”.

Take `COCCOC(=O)c1c(C)oc2cc(Br)c(OCC(N)=O)cc12`: the Potency result is “inactive”.

With `O=C(NNC(=O)c1ccccc1[N+](=O)[O-])Nc1ccccc1C(F)(F)F`, the Potency entry was “inactive”.

In the case of `COC(=O)c1ccc(COC(=O)c2cnc(Cl)c(Cl)c2)cc1`, the Potency result is “inactive”.

In the case of `CCC(=O)N1CCC(C)(C(=O)Nc2cc(OC)c(OC)c(OC)c2)C1` (configuration not stated), the Potency entry is “inactive”.

On to `COc1ccc(N(CC(=O)N2CCCCCC2)S(=O)(=O)c2ccccc2)cc1`, for which the Potency entry is “inactive”.

As for `CS(=O)(=O)N1CCN(C(=O)Cc2ccccc2)CC1`, the Potency entry is “inactive”.

As to `CC1CCN(C(=O)COC(=O)c2cc(=O)[nH]c3ccccc23)CC1`, the Potency entry is “inactive”.

On to `Cc1nc2ccccn2c(=O)c1NC(=O)c1cccs1`, for which the Potency entry was “inactive”.

As for `CC(=O)C[C@@H]1OC[C@H](CO)N1S(=O)(=O)c1ccc(C)cc1`, the Potency entry was “inactive”.

On to `COCCN1C=C2C(=O)C(C)(OC(=O)C3CCCC3)C(=O)C=C2C=C1c1ccsc1` (configuration not stated), for which the Potency result was “inactive”.

Turning to `C[n+]1ccc(C(=O)NCc2ccccc2)cc1`, the Potency result was “inactive”.

On to `CCOc1ccc(CN2CCN(Cc3ccc(C)o3)CC2CCO)cc1` (configuration not stated), for which the Potency result was “inactive”.

`CCS(=O)(=O)Nc1ccc(C2=NN(C(C)=O)C(c3cccs3)C2)cc1` (configuration not stated): the Potency is 4.11 µM (active).

In the case of `CCc1nn(CCCC(=O)Nc2ccc(C)cc2C)c(=O)c2cc3occc3n12`, the Potency result was “inactive”.

For the compound `Cc1c(C)c2c(OCC(=O)N[C@@H](C(=O)O)c3ccccc3)cc3c(c2oc1=O)CCC(C)(C)O3`, the Potency result is “inactive”.

With `CC(C(=O)O)c1ccc(C2CCCCC2)c2ccccc12` (configuration not stated), the Potency entry was “inactive”.

Consider `O=C(CN1CCN(S(=O)(=O)c2ccc(Cl)s2)CC1)NCc1ccc(Cl)cc1`, for which the Potency entry is “inactive”.

As for `O=c1c(CCc2ccccc2)nc2cncnc2n1C1CC1`, the Potency entry is “inactive”.

As for `Cc1ccc(C)c(NC(=O)COC(=O)CSc2ccccc2)c1`, the Potency entry was “inactive”.

For `CC[C@H](C)C(=O)N[C@H]1CCCN1C(=O)/C=C/c1ccccc1`, the Potency entry is “inactive”.

Turning to `CC1CCCCC1NC(=O)/C(C#N)=C/C=C/c1ccccc1[N+](=O)[O-]` (configuration not stated), the Potency is 10.3 µM (active).

For `Cn1c(=O)n(CCc2ccccc2)c(=O)c2c1nc1n2CCCN1c1ccccc1`, the Potency result is “inactive”.

`Cc1cccc(C)c1NC(=O)NC1=CCCN1C`: the Potency entry is “inactive”.

`CCC(=O)OCc1c(C(F)(F)F)nn(C)c1Oc1cccc(C(F)(F)F)c1`: the Potency result was “inactive”.

In the case of `O=C(NCCC1CCCCN1S(=O)(=O)c1cccs1)C(=O)Nc1ccc(F)cc1F` (configuration not stated), the Potency is 2.91 µM (active).

For `COCc1c(C(=O)OCC(=O)Nc2ccc(OC(F)F)cc2)oc2ccccc12`, the Potency entry is “inactive”.

For `COC(=O)C1=C(C)Nc2ncnn2C1c1ccco1` (configuration not stated), the Potency entry is “inactive”.

As to `O=[N+]([O-])c1cccc(S(=O)(=O)NCc2ccccn2)c1`, the Potency entry is “inactive”.

With `CC(=O)c1ccc(S(=O)(=O)NC2CC(=O)N(c3ccc4c(c3)OCCO4)C2)cc1` (configuration not stated), the Potency result is “inactive”.

As for `Nc1c(-c2ccccc2)nnn1Cc1ccccc1`, the Potency result was “inactive”.

On to `O=c1[nH]c(NCCO)nnc1Cc1ccc(Cl)cc1`, for which the Potency result is “inactive”.

For `Cc1ccc(NC(=O)CN2CCC(C(N)=O)CC2)cc1[N+](=O)[O-]`, the Potency result was “inactive”.

Consider `c1ccc(-n2cccc2)c(N2CCCCC2)c1`, for which the Potency entry is “inactive”.

As for `CCn1c(SC(C)C(=O)Nc2ccc(N3CCOCC3)cc2)nnc1-c1ccco1` (configuration not stated), the Potency result is “inactive”.

Take `O=S(=O)(NCCS(=O)(=O)N1CCN(c2ccccc2)CC1)c1ccc(F)cc1`: the Potency entry is “inactive”.

With `C/C(=N/NC(=S)Nc1ccccc1)c1ccc2c(c1)OCO2`, the Potency is 0.82 µM (active).

For `CCC(=O)N1c2ccccc2NC2=C(C(=O)CCC2)C1c1ccco1` (configuration not stated), the Potency result was “inactive”.

Take `COc1cccc(/C=N/NC(=O)c2[nH]nc3c2CCc2ccccc2-3)c1O`: the Potency was 2.31 µM (active).

As to `COc1ccc(C(=O)NCc2nnc(SCC(=O)Nc3cccc(OC)c3)o2)cc1`, the Potency result was “inactive”.

Take `COCC1CCN(C(=O)CCc2nnc(C3(c4ccc(Cl)cc4)CCC3)o2)C1` (configuration not stated): the Potency entry was “inactive”.

For `CC(C)Nc1nc(NCCOc2ccccc2Cl)c2sccc2n1`, the Potency is 18.4 µM (active).

As for `CN(C(=O)c1ccc2c(c1)N(Cc1cccc(Cl)c1)C(=O)c1ccccc1S2=O)C1CCCCC1` (configuration not stated), the Potency was 18.4 µM (active).

As for `CCCCn1c(N)c(N(CCOC)C(=O)c2sc3ccccc3c2Cl)c(=O)[nH]c1=O`, the Potency result is “inactive”.
